In all, about 41,000 compounds went through this assay and about 190 (0.46%) were called active.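 Rule for the calls: active = viability at or below the median of all test compounds minus 3 SD, in both replicates if run twice (cut at about 45% in these data); inconclusive = duplicate replicates that disagree with each other; inactive = viability above that cutoff in every replicate.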 Shown is part of a subset that was picked to be rich in actives.
experiment: viability loss of SK-BR-3 cells – cell-based, human, 24 h, primary screen (AID 847); conditions: SK-BR-3 viability, CellTiter-Glo ATP luminescence, at 10 µM, stronger effect = lower value;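 note: 100% = median untreated cell wells and 0% = median positive control drug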

Row | Structure (SMILES) | viability
1 | Cc1nc2cc(-c3ccc(F)cc3)nn2c(N2CCOCC2)c1C | 89.5% (inactive)
2 | O=C(Cn1c(=O)sc2ccccc21)Nc1ccc2c(c1)OCCO2 | 78.4% (inactive)
3 | C#CCN1CC(C)/C(=N/O)CC1C (centres undefined) | 108% (inactive)
4 | CC(C)C(NC(=O)c1cccc(S(=O)(=O)N2CCOCC2)c1)C(=O)NCCc1ccccn1 (centres undefined) | 84.8% (inactive)
5 | N=c1c2c3c(sc2ncn1N)CCCCC3 | 86% (inactive)
6 | CC(C)=C(NC(=O)c1ccco1)C(=O)NCCc1nc2ccccc2[nH]1 | 122% (inactive)
7 | CCOC(=O)Cn1c(SC)nc2sc3c(c2c1=O)CC(C)(C)OC3 | 93.7% (inactive)
8 | COCCCNC(=O)COc1cc(C)c(Cl)c(C)c1 | 104% (inactive)
9 | CC(=O)c1cc(-c2ccccc2)[nH]c1N1CCCC1 | 89.9% (inactive)
10 | CCOC(=O)c1ccccc1NC(=O)CC1Nc2ccccc2NC1=O (centres undefined) | 47.2% (inactive)
11 | O=C(c1ccco1)N(Cc1nc2ccccc2c(=O)[nH]1)C1CCCC1 | 87.8% (inactive)
12 | FC(F)(F)c1cccc(Nc2ncnc3ccccc23)c1 | 90.1% (inactive)
13 | COc1ccc2[nH]c3ccc(OC)cc3c2c1 | 89.2% (inactive)
14 | Cn1c2c(c(=O)n(C)c1=O)CN(Cc1ccco1)CN2 | 83.8% (inactive)
15 | Cc1ccc2[nH]c(=O)c(COC(=O)c3ccccn3)cc2c1 | 100% (inactive)
16 | Cc1nc2nc3c(cn2n1)C(=O)CC(c1ccccc1)C3 (centres undefined) | 109% (inactive)
17 | CCCN1C(=O)C(NC(C)=O)c2cc(OC)ccc21 (centres undefined) | 88.1% (inactive)
18 | CCCc1[nH]nc2c1C(C1CC=CCC1)C(C#N)=C(N)O2 (centres undefined) | 96.8% (inactive)
19 | CC1(C)NC(=O)N(CCOc2cccc(Oc3ccccc3)c2)C1=O | 94.6% (inactive)
20 | O=C1CCCc2c1[nH]c1ccc(Br)cc21 | 94.5% (inactive)
21 | COCCNC(=O)c1ccccc1-c1nc(-c2ccccc2Cl)no1 | 94.6% (inactive)
22 | O=C(c1cccs1)N1CCN(C(=O)N2CCOCC2)CC1 | 119% (inactive)
23 | CCC(=O)Nc1cccc(NC(=O)CSc2nnnn2C2CCCC2)c1 | 69% (inactive)
24 | COc1ccc(CSc2nc(N3CCOCC3)c3c(c2C#N)CC(C)(C)OC3)cc1 | 76.6% (inactive)

From PubChem BioAssay AID847 (SRMLSC, 2007)
